# Screening data (PubChem BioAssay)
# Cycloheximide cs: affects cycloheximide protein synthesis inhibition readout, counter-screen; cell reporter, cycloheximide protein synthesis inhibition counterscreen; hit rate 12% among 300,000; max response, %; in the data active = max response mostly above about 13%, no sharp cut-off; inactive = mostly below about 14%; note: read at 38.3 µM for the half of the compounds with a filed dose; 0% is about no effect
# LmPK inh: LmPK (Leishmania mexicana) enzyme inhibition | Q27686 | purified LmPK, Kinase-Glo ATP luminescence, 1 h | Potency, µM (titrated, usually from 57.5 µM), without a hit: at the top dose activity change, negative = inhibition, most hits filed as inhibitors | hit rate 0.37% among 290,000 | AID 1721; note: potency is the fitted concentration of half-maximal effect; % is set by controls: 0 for no effect and ±100 for the full control effect
# Target sequence (Q27686 whole entry, looked up): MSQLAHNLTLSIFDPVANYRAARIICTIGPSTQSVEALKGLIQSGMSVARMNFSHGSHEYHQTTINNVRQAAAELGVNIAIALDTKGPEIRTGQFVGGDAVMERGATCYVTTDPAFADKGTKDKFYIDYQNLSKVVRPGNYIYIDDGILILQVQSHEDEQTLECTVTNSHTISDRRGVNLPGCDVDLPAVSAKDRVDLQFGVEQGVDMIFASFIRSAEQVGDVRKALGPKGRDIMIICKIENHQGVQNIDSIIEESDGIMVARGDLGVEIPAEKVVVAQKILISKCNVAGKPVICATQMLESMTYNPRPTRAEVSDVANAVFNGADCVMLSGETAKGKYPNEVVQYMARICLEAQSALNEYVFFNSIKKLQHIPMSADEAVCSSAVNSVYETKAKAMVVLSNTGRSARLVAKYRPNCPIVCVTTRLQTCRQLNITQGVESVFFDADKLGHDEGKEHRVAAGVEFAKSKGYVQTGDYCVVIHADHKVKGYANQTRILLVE
#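 Pyruvate kinase activity monitored as ATP production (luciferase luminescence). Conditions: 0.1 nM enzyme, 0.5 mM PEP, 0.1 mM ADP, 1 h, RT; normalized against uninhibited and no-enzyme wells.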
# Shiga toxin inh: blocks Shiga toxin action in Vero cells; Vero cells, Shiga toxin protein synthesis inhibition reporter; inhibition, % at 38.7 µM; hit rate 9.2% among 290,000; AID 2315; in the data active = inhibition mostly above about 28%, no sharp cut-off; inactive = mostly below about 43%; note: 0% is about no effect
# Pf growth 96h: inhibits malaria parasite growth, 96 h; P. falciparum luciferase reporter growth, 96 h; Potency, µM (titrated, usually from 28.7 µM), inactives show top-dose activity change, negative = inhibition, actives largely listed as inhibitors; hit rate 6.9% among 320,000; AID 504834; note: potency is the fitted concentration of half-maximal effect; % is set by controls: 0 for no effect and ±100 for the full control effect
#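 Two-generation exposure (96 h) targets delayed-death phenotype. Reporter parasites carrying integrated firefly luciferase, in red cells at 2% hematocrit and 0.05% parasitemia final, kept at 37 C, 5% CO2; luminescence loss indicates inhibition.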
# Pf growth 48h: P. falciparum growth inhibition at 48 hours (one generation) | hit rate 5.9% among 310,000 | P. falciparum luciferase growth in erythrocytes, 48 h | Potency, µM (series often up to 28.7 µM), for the others: at the top dose activity change, negative = inhibition, usual class: inhibitors; note: potency is the fitted concentration of half-maximal effect; % is set by controls: 0 for no effect and ±100 for the full control effect
#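 Erythrocytes infected with P. falciparum carrying an integrated firefly luciferase reporter (2% hematocrit, 0.1% parasitemia final) were exposed to compounds in RPMI 1640 with 0.5% Albumax at 37 C, 5% CO2. Growth inhibition was scored as reduced luminescence.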
# An asterisk follows results filed as active; i = inactive; ? = inconclusive; . = no result given; [ ] = another dose, or the depositor's remark. Rows were chosen to be rich in hits. Some 22% of all compounds tested hit in one or more screens of this group. Unless noted, calls come from the whole dose curve; as a rule, active = well fitted inhibition curve with a large enough effect; inconclusive = small, poorly fitted or top-dose-only effect, or another doubt; inactive = no such curve, though single readings can be large or run the other way.
SMILES,Cycloheximide cs,LmPK inh,Shiga toxin inh,Pf growth 96h,Pf growth 48h
Cc1ccc(C(O)CN2C3=NCCCN3c3ccccc32)cc1 (configuration not stated),-3,2%,-44,4.1µM*,?
O=C(c1ccc(-c2nnc(Nc3cccc(Cl)c3)c3ccccc23)cc1)N1C[C@H]2C[C@H](C1)c1cccc(=O)n1C2,1,1%,-20,6.6µM*,13µM*
COc1ccc(C(=O)COC(=O)c2ccc(NC(=O)c3ccccc3)cc2)cc1,1,-2%,3,11%,21%
COC(=O)Cc1coc2cc(OC)ccc12,.,.,.,7%,41%
CCOc1ccc(CCNC(=O)c2cccc(C#N)c2)cc1OCC,5,4%,-7,?,10µM*
CCOc1ccccc1CNc1ncnc2ccc(-c3c(C)noc3C)cc12,30*,.,52,?,?
Cn1c(-c2ccsc2)c(-c2cccs2)c2cc(-c3ccc4cc[nH]c4c3)ccc21,.,.,.,?,2.1µM*
Cc1cc(N2CCN(C3CCCC3)CC2)n2c(nc3ccccc32)c1C#N,-1,2%,-6,0.23µM*,0.29µM*
COc1cc(C(=O)Nc2ccc(NC(=O)c3ccccc3)nc2)cc(OC)c1OC,9,-5%,11,29%,5.2µM*
O=C1NC(=Nc2cccc(O)c2)S/C1=C\c1cccnc1,1,4%,10,6.6µM*,?
COc1cc(-c2[nH]ncc2CN(C)Cc2nonc2C)cc(OC)c1OC,-3,0%,-5,1.7µM*,?
CCC(C)C(NC(=O)c1ccccc1NC(=O)c1ccc(OC)cc1)C(=O)NCCCn1ccnc1 (configuration not stated),12,-5%,-3,?,?
Cc1nc(-c2cc(-c3nc(-c4ccc(C(F)(F)F)cc4)no3)no2)cs1,9,5%,11,3%,0.66µM*
CCOc1ccc(N/C=C/C(=O)c2ccc3ccccc3c2)c([N+](=O)[O-])c1,15,-6%,34,40%,77%
Cc1ccc(C)c(NC(=O)c2cccc(Oc3ccc([N+](=O)[O-])cc3Cl)c2)c1,1,2%,-20,13µM*,-7%
COc1ccc(C[C@H]2CN3C(=NC[C@@H]3C(C)C)N2C[C@H](C)NC(=O)c2ccc(C)c(Br)c2)cc1,1,1%,-15,2.9µM*,?
CC(C)Oc1cccc(C(=O)NC(=S)Nc2cccc(NC(=O)c3ccccc3Cl)c2)c1,9,0%,-7,?,-8%
Oc1ccc(N=Cc2ccc(OCc3ccccc3)cc2)cc1,44*,-27%,80*,?,?
CCOC(=O)CC(=O)CSc1nnc2c(n1)[nH]c1ccccc12,20*,4%,70,162%,19%
COCCNC(=O)c1c[nH]c2ccc(S(=O)(=O)N(C)c3ccc(C)c(C)c3)cc2c1=O,22*,0%,43,?,.
COc1ccc(CN2CC(C(=O)N3CC(C)CC(C)C3)CC2=O)cc1 (configuration not stated),5,1%,5,3.7µM*,28%
COc1ccc(CCN(C)Cc2ccc(OC)c(OCc3ccccc3)c2)cc1OC,-1,5%,-20,10µM*,?
CCN(CC)c1ccc(C(=O)NNC(=O)CNC(=O)c2ccco2)cc1,.,.,.,16%,?
Cn1c(=O)c2ncn(CC(=O)Nc3ccc(N4CCOCC4)cc3)c2n(C)c1=O,-2,2%,-6,.,14%
COc1cccc(OC)c1C(=O)Nc1cccc(-n2cnnn2)c1,-2,7%,-6,5%,19%
SMILES,Cycloheximide cs,LmPK inh,Shiga toxin inh,Pf growth 96h,Pf growth 48h
Cc1cccc(C(=O)OCC(=O)NN2C(=O)NC3(CCC(C)CC3)C2=O)c1O (configuration not stated),.,.,.,14%,15%
Cc1csc2c(=O)[nH]cnc12,-7,0%,-15,?,13%
C/C(=N\N1CCN(c2ccccc2)CC1)c1ccccc1O,23*,0%,33,?,17%
COc1ccc(C2Nc3ccccc3C(=O)N2NS(=O)(=O)c2ccccc2)cc1OC (configuration not stated),1,5%,9,?,?
O=C(Cn1cnc2ccccc2c1=O)Nc1ccc(N2CCOCC2)cc1,9,-1%,-3,2%,33%
O=C(Nc1nc(-c2ccccn2)cs1)C1CCCC1,57*,-15%,100*,?,?
O=C(COC(=O)c1cncc(Br)c1)NC1CCCC1,11,5%,-5,14%,49%
CCOc1ccccc1CNC(=O)c1cc2oc3ccccc3c2n1C,3,4%,24,.,?
NS(=O)(=O)c1ccc(NC(=O)CCC(=O)c2ccc(Cl)s2)cc1,-3,4%,-16,27%,-15%
COc1cc(C(=O)OCCCc2cc3ccccc3c(=O)o2)cc(OC)c1OC,.,.,.,?,12%
CCC(C(=O)NC(C)(C)C)N(Cc1ccc(F)cc1)C(=O)c1snc(C(N)=O)c1N (configuration not stated),6,6%,.,-4%,-5%
COc1ccc(-c2cc(C(F)(F)F)nc(SCC(=O)NCCCN3CCOCC3)n2)cc1,-2,0%,-6,?,12%
CC(C)(O)CC[C@H](OC(=O)c1ccccc1)[C@](C)(O)[C@H]1CC[C@@]2(O)C3=CC(=O)[C@@H]4C[C@@H](O)[C@H](O)C[C@]4(C)C3CC[C@]12C (some centres not stated),-3,-3%,-9,4%,14%
Cc1sc2nc3ccc(NCc4ccco4)nn3c(=O)c2c1C,5,-4%,-9,-3%,3%
COc1ccccc1-n1c(-c2ccc(NS(C)(=O)=O)cc2)n[nH]c1=S,-3,7.9µM*,-18,?,.
CC(C)(C)c1ccccc1OCC(=O)NCc1ccccc1,-2,9%,.,16%,4%
c1cn2c(NC3CCCCC3)c(-c3ccc(SC4CCCCC4)cc3)nc2cn1,.,.,.,?,3.7µM*
O=C(/C=C/c1ccco1)Nc1cccc(S(=O)(=O)N2CCOCC2)c1,2,-1%,13,?,15%
Cc1ccc(S(=O)(=O)N/N=C\c2cn(CC(N)=O)c3ccccc23)cc1,-1,1%,-5,?,26%
O=C(c1ccc2ncsc2c1)N1CCN(c2ccccc2Cl)CC1,20*,0%,105*,28%,32%
